Results taken from PubChem BioAssay (EPA / NIEHS).
Inconclusive results are not listed. Calls of active or inactive are those of the source. The calls were made as follows, unless noted: active = hit-call score of the fitted dose curve at least 0.9, where 1 is the maximum; inconclusive = response in the unintended direction; inactive = score below 0.9.

Key:
[1] = target: Retinoic acid receptor RXR-alpha (Homo sapiens) (UniProt P19793); experiment: OT_NURR1_NURR1RXRa_0480: Odyssey Thera (OT) 8-hour HEK293T Protein Complementation Assay for Nurr1/retinoid X receptor (RXR) (AID 2283385)
Retinoic acid receptor RXR-alpha (Homo sapiens), sequence (P19793 whole entry, looked up, the tested form may be a part): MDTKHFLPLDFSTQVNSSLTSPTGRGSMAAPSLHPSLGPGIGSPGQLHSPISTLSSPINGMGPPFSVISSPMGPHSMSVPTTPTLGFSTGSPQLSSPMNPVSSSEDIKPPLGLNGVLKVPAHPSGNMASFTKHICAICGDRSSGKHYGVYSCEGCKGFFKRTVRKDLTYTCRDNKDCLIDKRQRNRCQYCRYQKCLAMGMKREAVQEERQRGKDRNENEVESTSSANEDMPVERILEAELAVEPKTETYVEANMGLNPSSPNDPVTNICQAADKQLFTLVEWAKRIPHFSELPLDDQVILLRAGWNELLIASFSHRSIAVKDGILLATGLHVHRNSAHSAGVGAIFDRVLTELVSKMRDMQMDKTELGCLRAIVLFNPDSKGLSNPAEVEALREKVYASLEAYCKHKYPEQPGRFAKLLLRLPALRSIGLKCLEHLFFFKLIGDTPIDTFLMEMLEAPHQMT
Summary of the method: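 Read-out: fluorescence from protein-fragment complementation between Nurr1 and RXRα in human HEK293T cells, 8 h after dosing. DMSO served as negative control; increased signal counted as activity.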

[2] = target: Retinoic acid receptor RXR-alpha (Homo sapiens) (UniProt P19793); experiment: OT_NURR1_NURR1RXRa_1440: Odyssey Thera (OT) 24-hour HEK293T Protein Complementation Assay for Nurr1/retinoid X receptor (RXR) (AID 2283386)
Summary of the method: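 Fluorescence PCA read-out; HEK293T; 24 h post-dose; bait/prey fused to reporter fragments; gain-of-signal fit vs DMSO negative control.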

[3] = target: Peroxisome proliferator-activated receptor gamma (Homo sapiens) (UniProt P37231); experiment: OT_PPARg_PPARgSRC1_0480: Odyssey Thera (OT) 8-hour Protein-Complementation Assay for Peroxisome Proliferator-activated Receptor Gamma / SRC-1 Co-activator (AID 2283387);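 also: nuclear to cytoplasmic split Venus YFP fluorescence ratio reporting PPARg SRC-1 interaction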
Peroxisome proliferator-activated receptor gamma (Homo sapiens), sequence (P37231 whole entry, looked up, the tested form may be a part): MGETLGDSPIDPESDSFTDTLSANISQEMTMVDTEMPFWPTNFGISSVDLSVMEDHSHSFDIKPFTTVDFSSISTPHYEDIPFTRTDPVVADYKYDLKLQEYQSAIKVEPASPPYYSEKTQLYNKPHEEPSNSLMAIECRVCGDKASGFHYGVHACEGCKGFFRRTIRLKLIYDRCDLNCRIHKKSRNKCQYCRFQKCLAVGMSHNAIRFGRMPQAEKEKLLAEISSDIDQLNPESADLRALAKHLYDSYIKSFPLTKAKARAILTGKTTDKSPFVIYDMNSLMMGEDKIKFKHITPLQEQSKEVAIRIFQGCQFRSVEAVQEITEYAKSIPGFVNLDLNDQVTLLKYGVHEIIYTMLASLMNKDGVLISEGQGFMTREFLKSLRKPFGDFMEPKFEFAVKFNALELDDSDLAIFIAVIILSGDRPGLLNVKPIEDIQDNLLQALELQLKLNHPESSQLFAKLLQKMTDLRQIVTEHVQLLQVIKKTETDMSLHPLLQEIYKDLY
Summary of the method: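 HEK293T transiently transfected with PPARg and SRC-1 fused to Venus YFP fragments, compounds 8 h at 37C. Fixed, Draq5-stained cells imaged; nuclear/cytoplasmic 488 nm fluorescence ratio over at least 350 cells per image; gain fitted versus DMSO.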

[4] = target: Peroxisome proliferator-activated receptor gamma (Homo sapiens) (UniProt P37231); experiment: OT_PPARg_PPARgSRC1_1440: Odyssey Thera (OT) 24-hour Protein-Complementation Assay for Peroxisome Proliferator-activated Receptor Gamma/ SRC-1 Co-activator (AID 2283388)
Summary of the method: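 Readout is the 488 nm N/C fluorescence ratio from fixed, Draq5-stained HEK293T cells after 24 h compound exposure. Cells carried transiently transfected PPARg and SRC-1 fused to Venus fragments, transfected 48 h before treatment.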

[5] = target: Estrogen receptor (Homo sapiens) (UniProt P03372); experiment: OT_ERa_GFPERaERE_0480: Odyssey Thera (OT) 8-hour HeLa Transcription Induction Assay for Estrogen Receptor (AID 2283381; active = hit-call score of the fitted dose curve at least 0.9, where 1 is the maximum; inactive = score below 0.9)
Estrogen receptor (Homo sapiens), sequence (P03372 whole entry, looked up): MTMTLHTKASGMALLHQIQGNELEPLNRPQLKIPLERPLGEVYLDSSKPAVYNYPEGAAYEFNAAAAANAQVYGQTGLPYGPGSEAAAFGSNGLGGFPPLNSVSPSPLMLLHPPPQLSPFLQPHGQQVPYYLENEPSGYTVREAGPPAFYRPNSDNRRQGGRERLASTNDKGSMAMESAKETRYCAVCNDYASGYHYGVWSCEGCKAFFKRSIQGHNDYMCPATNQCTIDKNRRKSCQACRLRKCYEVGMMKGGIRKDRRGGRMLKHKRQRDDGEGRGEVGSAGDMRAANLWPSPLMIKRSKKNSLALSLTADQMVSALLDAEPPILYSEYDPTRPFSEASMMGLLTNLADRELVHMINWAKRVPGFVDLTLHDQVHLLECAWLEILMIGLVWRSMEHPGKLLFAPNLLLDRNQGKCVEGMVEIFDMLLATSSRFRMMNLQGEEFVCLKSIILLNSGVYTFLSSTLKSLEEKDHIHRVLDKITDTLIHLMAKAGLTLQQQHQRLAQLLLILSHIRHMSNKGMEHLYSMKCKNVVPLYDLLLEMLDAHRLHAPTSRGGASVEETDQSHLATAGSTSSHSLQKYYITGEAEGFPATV
Summary of the method: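 GFP-ERE reporter, HeLa, 8 h exposure. Readout: fluorescence microscopy, high-content image analysis. Fit direction positive vs DMSO negative control.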

[6] = target: Estrogen receptor (Homo sapiens) (UniProt P03372); experiment: OT_ERa_GFPERaERE_0120: Odyssey Thera (OT) 2-hour HeLa Transcription Induction Assay for Estrogen Receptor (AID 2283382)
Summary of the method: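 Fluorescence microscopy read-out: inducible fluorescent protein reporter in HeLa cells, imaged 2 h post-dose. Signal increase over DMSO negative control fitted as single primary endpoint via high content image analysis.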

[7] = target: Bile acid receptor (Homo sapiens) (UniProt Q96RI1); experiment: OT_FXR_FXRSRC1_1440: Odyssey Thera (OT) 24-hour HEK293T Protein-Complementation Assay for Farnesoid X receptor/SRC-1 Co-activator (AID 2283384)
Bile acid receptor (Homo sapiens), sequence (Q96RI1 whole entry, looked up, the tested form may be a part): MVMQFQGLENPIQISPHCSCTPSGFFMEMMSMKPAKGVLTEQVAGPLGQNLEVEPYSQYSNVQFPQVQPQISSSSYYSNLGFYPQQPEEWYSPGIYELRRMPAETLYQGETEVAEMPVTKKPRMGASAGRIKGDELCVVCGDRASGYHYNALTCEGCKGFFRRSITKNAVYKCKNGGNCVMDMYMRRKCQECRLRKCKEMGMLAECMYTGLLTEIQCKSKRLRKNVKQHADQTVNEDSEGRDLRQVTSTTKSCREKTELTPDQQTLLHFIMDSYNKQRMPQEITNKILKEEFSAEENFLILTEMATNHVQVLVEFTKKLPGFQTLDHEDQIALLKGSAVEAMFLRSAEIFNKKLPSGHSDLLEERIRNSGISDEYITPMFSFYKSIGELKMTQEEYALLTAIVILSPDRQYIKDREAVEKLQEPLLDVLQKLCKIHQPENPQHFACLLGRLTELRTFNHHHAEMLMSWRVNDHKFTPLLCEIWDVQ
Summary of the method: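 Fluorescence readout, 24 h post-dose, HEK293T; FXR and SRC-1 fused to complementary reporter fragments, association reconstitutes signal. Positive-direction fit vs DMSO baseline.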

[8] = target: Estrogen receptor beta (Homo sapiens) (UniProt Q92731); experiment: OT_ER_ERbERb_1440: Odyssey Thera (OT) 24-hour HEK293T Protein-Complementation Assay for Estrogen Receptor-beta/-beta Homodimer (AID 2283380);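 also: fluorescence gain from ER beta LBD homodimer complementation read by laser scanning cytometry; scored as signal increase over DMSO baseline for both agonists and antagonists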
Estrogen receptor beta (Homo sapiens), sequence (Q92731 whole entry, looked up, the tested form may be a part): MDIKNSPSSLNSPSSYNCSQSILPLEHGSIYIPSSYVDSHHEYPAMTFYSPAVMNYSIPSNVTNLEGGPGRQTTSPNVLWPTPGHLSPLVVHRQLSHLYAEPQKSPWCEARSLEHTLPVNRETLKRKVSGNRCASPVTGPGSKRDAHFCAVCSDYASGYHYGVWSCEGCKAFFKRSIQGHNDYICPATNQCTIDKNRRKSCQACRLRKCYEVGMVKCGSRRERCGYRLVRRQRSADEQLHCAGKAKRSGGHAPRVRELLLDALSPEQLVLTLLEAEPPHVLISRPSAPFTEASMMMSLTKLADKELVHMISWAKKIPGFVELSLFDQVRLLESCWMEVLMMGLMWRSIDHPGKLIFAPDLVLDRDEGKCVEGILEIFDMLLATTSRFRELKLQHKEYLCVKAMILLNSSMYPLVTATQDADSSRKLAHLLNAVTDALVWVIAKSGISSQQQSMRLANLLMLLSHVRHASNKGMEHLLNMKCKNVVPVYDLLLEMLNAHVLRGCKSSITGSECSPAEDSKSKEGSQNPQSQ
Summary of the method: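 Fluorescence increase, nuclear for agonists or whole-cell for antagonists, relative to DMSO vehicle, quantified by laser scanning cytometer after fixation and Draq5 staining. Readout from 24 h treatment of HEK293T cells carrying complementation-paired ER beta LBD (aa 310-547).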

[9] = CEETOX_H295R_11DCORT: CeeTox H295R High-throughput Steroidogenesis Assay for 11-Deoxycortisol (11DCORT) (AID 2283432; active = hit-call score of the fitted dose curve at least 0.9, where 1 is the maximum; inactive = score below 0.9;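 as to AC50: 11-deoxycortisol secreted into the medium measured by LC-MS/MS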); settings: actives raise or lower the signal
Summary of the method: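 H295R cells prestimulated 48 h with 10 uM forskolin, then exposed 48 h to chemical in 0.1% DMSO. 11-Deoxycortisol in medium quantified by HPLC-MS/MS after MTBE extraction; bidirectional fit versus DMSO. MTT viability read in same wells.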

[10] = CEETOX_H295R_OHPREG: CeeTox H295R High-throughput Steroidogenesis Assay for OH-Pregnenolone (OHPREG) (AID 2283434; active = hit-call score of the fitted dose curve at least 0.9, where 1 is the maximum; inactive = score below 0.9); settings: actives raise or lower the signal
Summary of the method: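 Secreted 17alpha-hydroxypregnenolone measured by HPLC-MS/MS after liquid-liquid extraction. Human adrenal H295R cells received 48 h forskolin (10 uM) stimulation before 48 h chemical exposure at 0.1% final DMSO; MTT viability in same wells; bidirectional fit against DMSO.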

[11] = CEETOX_H295R_OHPROG: CeeTox H295R High-throughput Steroidogenesis Assay for OH-Progesterone (OHPROG) (AID 2283435; active = hit-call score of the fitted dose curve at least 0.9, where 1 is the maximum; inactive = score below 0.9;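 as to AC50: 17alpha-hydroxyprogesterone secreted into medium measured by HPLC-MS/MS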); settings: actives raise or lower the signal
Summary of the method: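 HPLC-MS/MS quantification of 17alpha-hydroxyprogesterone secreted by H295R cells after 48 h chemical exposure, following 48 h 10 uM forskolin prestimulation. Gain or loss of signal fitted relative to DMSO. Viability checked by MTT in the same wells.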

[12] = CEETOX_H295R_CORTISOL: CeeTox H295R High-throughput Steroidogenesis Assay for Cortisol (AID 2283438; active = hit-call score of the fitted dose curve at least 0.9, where 1 is the maximum; inactive = score below 0.9;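 also: cortisol secreted into medium quantified by LC-MS/MS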); settings: actives raise or lower the signal
Summary of the method: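 Read-out: cortisol in culture medium by reverse-phase C18 HPLC with ESI-positive tandem MS, after MTBE liquid-liquid extraction. Cells: human adrenal H295R, forskolin-primed (10 uM, 48 h) before 48 h chemical exposure in 0.1% DMSO.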

[13] = CEETOX_H295R_DOC: CeeTox H295R High-throughput Steroidogenesis Assay for DOC (AID 2283439; active = hit-call score of the fitted dose curve at least 0.9, where 1 is the maximum; inactive = score below 0.9); settings: actives raise or lower the signal
Summary of the method: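 Human adrenocortical H295R cells, passages up to 10, received 10 uM forskolin for 48 h before chemical addition. After another 48 h exposure in 0.1% DMSO, secreted DOC was measured by LC-MS/MS, with gain or loss fitted against DMSO controls.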

[14] = CEETOX_H295R_ESTRADIOL: CeeTox H295R High-throughput Steroidogenesis Assay for Estradiol (AID 2283440; active = hit-call score of the fitted dose curve at least 0.9, where 1 is the maximum; inactive = score below 0.9;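 also: estradiol secreted into medium quantified by LC-MS/MS after dansyl derivatisation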); settings: actives raise or lower the signal
Summary of the method: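 Estradiol in spent medium measured by LC-MS/MS after dansyl chloride derivatisation. Forskolin-primed (10 uM, 48 h) human adrenal H295R cells received test chemical 48 h at 0.1% DMSO; concentrations lowered until MTT viability >/=70%.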

[15] = CEETOX_H295R_ESTRONE: CeeTox H295R High-throughput Steroidogenesis Assay for Estrone (AID 2283441; active = hit-call score of the fitted dose curve at least 0.9, where 1 is the maximum; inactive = score below 0.9;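 also: estrone secreted into medium measured by LC-MS/MS after dansyl derivatization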;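 as to AC50: human adrenal H295R cells prestimulated with forskolin for two days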); settings: actives raise or lower the signal
Summary of the method: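 Forskolin-stimulated H295R cells are treated 48 h with chemical, and estrone in the medium is measured by LC-MS/MS. Activity is fitted in both directions relative to DMSO controls, with chemicals diluted until MTT viability reaches at least 70%.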

[16] = CEETOX_H295R_ANDR: CeeTox H295R High-throughput Steroidogenesis Assay for Androstenedione (ANDR) (AID 2283436; active = hit-call score of the fitted dose curve at least 0.9, where 1 is the maximum; inactive = score below 0.9); settings: actives raise or lower the signal
Summary of the method: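 Medium from 48 h chemical-treated H295R adrenal cells was extracted with MTBE and androstenedione measured by LC-MS/MS. Activity was fit in both directions relative to DMSO. Cytotoxic concentrations were re-tested after dilution until MTT viability reached ≥70%.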

Measured: AC50

C=O
inactive: [1] | [2] | [3] | [4]

OCCN1CCNCC1
inactive: [5] | [6] | [7] | [2] | [3] | [4]

CC1(C)C(=O)N(Br)C(=O)N1Cl
inactive: [8] | [3] | [4]

Cc1ccc(C(C)C)cc1O
inactive: [8] | [2] | [3] | [4]

CC(C)=CCCC(C)CC=O (configuration not stated)
inactive: [7] | [3] | [4]

O=C(Oc1ccccc1)c1ccc(O)cc1
inactive: [2] | [3] | [4]

CCCCCCCCCCC(CO)CCCCCCCC (configuration not stated)
inactive: [2] | [3] | [4]

CCCC1CCC(=O)O1 (configuration not stated)
inactive: [3] | [4]

CC(C)(C#N)c1cc(Cn2cncn2)cc(C(C)(C)C#N)c1
inactive: [2] | [3] | [4]

CCCCCC(CO)CCC (configuration not stated)
inactive: [2] | [3] | [4]

O=C(O)c1ccc(C(=O)O)cc1
inactive: [2] | [3] | [4]

C#C[C@]1(O)CC[C@H]2[C@@H]3CCC4=Cc5oncc5C[C@]4(C)[C@H]3CC[C@@]21C
active: [9] 5400 nM | [10] 360 nM | [11] 871 nM | [12] 3340 nM | [14] 5570 nM | [15] 3420 nM
inactive: [13]

CC1(C)[C@H](C(=O)OCc2cccc(Oc3ccccc3)c2)[C@@H]1C=C(Cl)Cl
inactive: [9] | [10] | [11] | [16] | [12] | [13]

O=C(O)Cc1cccc2ccccc12
inactive: [3] | [4]

Nc1ccc(F)c([N+](=O)[O-])c1
active: [11] 37700 nM
inactive: [9] | [10] | [12] | [13] | [14] | [15]

NC(=O)NC1NC(=O)NC1=O (configuration not stated)
inactive: [2] | [3] | [4]

O=C(O)C[C@H](O)C[C@H](O)/C=C/c1c(C2CC2)nc2ccccc2c1-c1ccc(F)cc1
inactive: [12]
active: [9] 62.5 nM | [10] 2.06 nM | [11] 58.2 nM | [16] 76.8 nM | [13] 33.1 nM

COc1cc2ncnc(Nc3cccc(Cl)c3)c2cc1OC
inactive: [9] | [10] | [11] | [16] | [12] | [14] | [15]
active: [13] 496 nM

Nc1cc([N+](=O)[O-])ccc1Cl
active: [11] 39300 nM
inactive: [9] | [10] | [16] | [12] | [13]

CCCCCCCCCCCCCCCC(=O)O
inactive: [2] | [3] | [4]

NCCNCCN
inactive: [2] | [3] | [4]

CCN(CC)CCOC(=O)c1ccc(N)cc1
inactive: [3] | [4]

CC1CC(OC(=O)c2ccccc2O)CC(C)(C)C1 (configuration not stated)
inactive: [3] | [4]

Cc1cccc(C)c1C
inactive: [9] | [10] | [11] | [12] | [13]
